# Data: the supplement of paper PMC13392028
# The full ranking holds about 4,100 sequences; the median of “RBNS R-value (6-mer enrichment in protein-bound RNA vs input library)” is about 0.96, and the highest 2% start at about 2.4. What follows is part of a selection rich in the highest values, with near analogues and random picks from the rest.
# Tested on: PyIESI-1 RRM domain (Plasmodium yoelii PY17X_0911200 aa 795-956, GST fusion)
# Test: RBNS R-value (6-mer enrichment in protein-bound RNA vs input library) (ratio); higher = stronger binding preference; the methods of the paper give 50 / 100 / 500 nM protein instead
# Description: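 RNA Bind-n-Seq: recombinant GST-tagged IESI-1 RRM domain was incubated at room temperature with a random 40-nt in vitro transcribed RNA library at 250, 500 or 1000 nM protein. Bound RNA was pulled down on glutathione beads and sequenced. R-value is the enrichment of each 6-mer in the bound RNA relative to the input library. Each 6-mer sits inside the random 40-mer context, not as an isolated oligo. Values are replicate 1 only.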
Sequence,RBNS R-value (protein concentration: 250 nM),RBNS R-value (protein concentration: 500 nM),RBNS R-value (protein concentration: 1000 nM)
UGCUUU,1.1,1.15,1.18
CAUGCU,0.844,0.875,0.883
GAUUAC,2.72,2.65,2.82
ACCCAG,1.32,1.27,1.32
GGAUUU,1.08,1.1,1.06
AUUUAC,0.935,0.952,0.963
CUCGGA,0.971,0.974,0.939
CAUGGC,1.06,1.08,1.1
GUUGAU,4.02,3.81,3.96
UGCUCA,0.956,0.977,1
CUAAGC,0.741,0.738,0.733
AUGCAG,1.15,1.16,1.18
GAUGCC,2.7,2.6,2.86
CCGAUA,1.32,1.36,1.43
GGAUCC,0.932,0.922,0.909
CAUUUA,0.421,0.449,0.427
UGCCUC,1.11,1.13,1.19
ACGAAU,0.896,0.896,0.865
UCAUUU,0.748,0.785,0.825
CAGAUG,1.85,1.83,1.93
CCGGUG,1.11,1.14,1.12
CGGAGC,1.02,1.01,1
AAUUUC,1.1,1.11,1.15

Sequence,RBNS R-value (protein concentration: 250 nM),RBNS R-value (protein concentration: 500 nM),RBNS R-value (protein concentration: 1000 nM)
GUGAAU,0.995,1,0.944
AGAUGG,1.49,1.46,1.49
CGUGCU,0.967,0.973,0.954
CAGAUU,1.53,1.52,1.61
AAUGGG,1.06,1.06,1.03
AAUGCG,0.941,0.968,0.97
AUUAAC,0.87,0.859,0.881
CGAUCU,1.15,1.15,1.19
GAUUAA,2.47,2.37,2.56
CGAACC,1.09,1.06,1.06
UAUGUC,0.642,0.672,0.661
GUGUUC,0.821,0.855,0.82
GAUGCA,2.66,2.5,2.68
GGAUGA,1.75,1.71,1.69
GGAUUG,1.22,1.22,1.15
UAUACC,0.57,0.601,0.592
UGAUCG,1.64,1.68,1.74
UAGAUG,1.64,1.65,1.73
CCAAAA,1.14,1.1,1.11
CGUCGU,0.673,0.674,0.653
UUGCAC,1.32,1.29,1.31
CGAAUG,1.41,1.37,1.35
UUAUGC,0.736,0.778,0.779

Sequence,RBNS R-value (protein concentration: 250 nM),RBNS R-value (protein concentration: 500 nM),RBNS R-value (protein concentration: 1000 nM)
GACAAC,1.09,1.07,1.07
CAUGUC,0.705,0.722,0.733
UGCUGA,2.04,1.98,1.99
AGUGAA,0.884,0.89,0.844
AAACAA,0.781,0.765,0.773
GGUAGU,0.858,0.895,0.812
GUUGAG,0.856,0.907,0.877
AAUGCU,0.903,0.932,0.944
ACUGCG,1.12,1.13,1.13
GACGAG,1.19,1.18,1.13
GAUGCU,2.48,2.42,2.51
UGAUGG,5.96,5.24,5.21
GGAUAC,0.904,0.919,0.891
UGAUUC,6.24,5.67,5.91
UUCGAU,1.93,1.95,2.08
GGGAUG,1.3,1.28,1.27
AAUGUU,0.8,0.836,0.819
CUGCAU,0.892,0.929,0.917
GAUGAU,6.07,5.52,5.59
CCUGAU,4.76,4.47,4.65
GUGAUG,5.06,4.7,4.68
UCGGAA,0.911,0.907,0.87
AAUUCG,1.08,1.08,1.08

Sequence,RBNS R-value (protein concentration: 250 nM),RBNS R-value (protein concentration: 500 nM),RBNS R-value (protein concentration: 1000 nM)
GUGUGA,1.5,1.51,1.48
CUGAUU,6.33,5.69,5.82
GCAGUG,1.11,1.14,1.12
AGAUAG,1.08,1.1,1.11
UGCGCU,1.27,1.25,1.26
ACGAUC,0.998,1,1.05
AUUGAG,1.23,1.24,1.21
UUUUGU,0.927,0.945,0.932
UAUGAA,0.826,0.838,0.811
ACCGCG,1.03,1.03,1.04
AGCCUG,1.33,1.33,1.36
UGAUCU,2.74,2.75,2.93
GAUUCG,2.64,2.49,2.51
AUAUAA,0.522,0.55,0.539
GGAUGC,1.08,1.04,1.08
GCAAGC,0.92,0.933,0.931
GGAGUU,0.958,0.98,0.948
UGAUCA,2.37,2.38,2.64
UCCUCG,0.965,0.991,0.988
GAACCU,1.11,1.1,1.07
AAUGUA,0.646,0.662,0.639
AGAUCU,0.946,0.924,0.93
AUGGGA,1.34,1.34,1.29

Sequence,RBNS R-value (protein concentration: 250 nM),RBNS R-value (protein concentration: 500 nM),RBNS R-value (protein concentration: 1000 nM)
UAUGCA,0.689,0.714,0.705
CGAUGA,3.48,3.36,3.47
CAUGAA,0.887,0.913,0.901
GGUUCG,0.887,0.904,0.88
GAUCUA,1.19,1.23,1.27
UCGAUC,1.05,1.07,1.11
UAGUGG,0.775,0.827,0.76
CGAUAA,1.27,1.33,1.41
GAUAGU,1.39,1.41,1.45
UCCCAU,0.805,0.831,0.834
AUCCCU,0.892,0.921,0.934
AAAUGA,2.48,2.3,2.4
CCGAUG,2.44,2.4,2.5
UUGACA,1.57,1.54,1.56
ACGAAC,0.96,0.939,0.926
UAUGUG,0.924,0.971,0.978
CGAUUU,2.59,2.56,2.71
UAUGGG,0.863,0.942,0.916
UCAGAC,0.883,0.894,0.893
GAUUGG,2.35,2.26,2.17
GAUAUU,1.57,1.65,1.77
UGGGUA,0.987,1.02,0.989
AUUCGC,1.47,1.43,1.46

Sequence,RBNS R-value (protein concentration: 250 nM),RBNS R-value (protein concentration: 500 nM),RBNS R-value (protein concentration: 1000 nM)
CCGCUA,0.743,0.757,0.758
UGUUUC,0.901,0.972,0.97
CGAUUA,1.73,1.79,1.94
UCUUCC,0.978,1.01,1.03
GAUGGU,1.92,1.85,1.9
GAUGUA,2.51,2.41,2.52
AUGAUC,2.74,2.71,2.97
GAUAGC,2.53,2.39,2.48
GAUGGG,2.54,2.43,2.36
ACUGAU,4.56,4.17,4.36
GGGCCG,1,1.01,0.999
CGCAAG,0.91,0.907,0.917
GGAGCG,1.01,1.01,0.994
AAAUGC,0.942,0.952,0.985
AUGAUG,8.6,7.43,7.47
CAUGCC,0.921,0.929,0.99
ACCUCG,1.08,1.06,1.06
AACCUG,1.37,1.36,1.38
AGGAUU,1.06,1.04,0.995
UCCGUG,1.12,1.15,1.16
UAUGAG,0.865,0.899,0.898
AGCUGA,1.72,1.68,1.68
GCGUCG,0.809,0.784,0.765

Sequence,RBNS R-value (protein concentration: 250 nM),RBNS R-value (protein concentration: 500 nM),RBNS R-value (protein concentration: 1000 nM)
GAUGCG,2.54,2.45,2.52
UACGGA,0.876,0.89,0.885
AGAUUU,1.72,1.72,1.83
AGAUAC,1.02,1.09,1.09
GAUUUU,3.71,3.43,3.56
CAUGUG,1.02,1.04,1.03
AAUUCC,1.12,1.09,1.12
GGAUCA,0.767,0.764,0.736
UUGAUU,7.23,6.65,6.84
UAGAUC,0.818,0.834,0.838
GUUUGG,0.834,0.866,0.813
GCGCAG,1.01,1.03,1.03
AUCUAA,0.647,0.67,0.637
GAUGUU,2.92,2.8,2.87
GGUGAU,2.66,2.69,2.75
CCUAGC,0.86,0.888,0.886
UUUGUU,0.893,0.907,0.907
AUUUGC,1.82,1.76,1.77
CACCUG,1.72,1.67,1.73
GGAUAG,0.94,0.954,0.908
CAUUCC,0.948,0.975,0.997
UAUGAC,0.93,0.947,0.974
CAUGAG,0.978,0.984,0.979

Sequence,RBNS R-value (protein concentration: 250 nM),RBNS R-value (protein concentration: 500 nM),RBNS R-value (protein concentration: 1000 nM)
UGUGAG,1.11,1.1,1.05
AGAUUA,1.09,1.16,1.25
UCUGAU,4.51,4.2,4.42
UGAUCC,2.58,2.6,2.82
UUCUUU,0.927,0.977,1
AAUUCU,1.06,1.05,1.06
AGAUGA,2.69,2.61,2.72
GAGGCA,1.07,1.06,1.04
UUGGUC,0.872,0.953,0.884
AACCAG,0.915,0.9,0.923
CGAUUC,2.08,2.12,2.24
AAUGAG,1.03,1.07,1.04
GAUGUC,2.55,2.44,2.5
UGAUGU,7,6.29,6.39
CAUUUG,1.31,1.35,1.38
GAUGUG,3.46,3.14,3.14
GUGAAG,0.939,0.946,0.891
UCCAGU,0.838,0.85,0.831
UAUUUA,0.42,0.445,0.418
UGUGAC,1.17,1.18,1.16
GAUAAU,1.7,1.73,1.86
UAUCAG,0.589,0.619,0.59
AUAGUC,0.632,0.65,0.627
